# According to PubChem BioAssay AID777 (Sanford-Burnham Center for Chemical Genomics, 2007):
# Hit rate of the full screen: of about 96,000 compounds, about 19,000 (20%) were called active.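 The calls were made as follows: active = blocking of liver enzyme CYP2C9 beyond about 50% at 5 µM (limit read from the data); inactive = the rest.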 A selection follows.
# Target: Cytochrome P450 2C9 (Homo sapiens) (UniProt P11712)
# Experiment: blockers of cytochrome P450 2C9 activity – biochemical, luminescence, ADME assay, primary screen (AID 777)
# Settings: CYP2C9 Supersomes, luciferin-H conversion, at 5 µM, stronger effect = higher value
# Sequence of Cytochrome P450 2C9 (Homo sapiens) (P11712 whole entry, looked up): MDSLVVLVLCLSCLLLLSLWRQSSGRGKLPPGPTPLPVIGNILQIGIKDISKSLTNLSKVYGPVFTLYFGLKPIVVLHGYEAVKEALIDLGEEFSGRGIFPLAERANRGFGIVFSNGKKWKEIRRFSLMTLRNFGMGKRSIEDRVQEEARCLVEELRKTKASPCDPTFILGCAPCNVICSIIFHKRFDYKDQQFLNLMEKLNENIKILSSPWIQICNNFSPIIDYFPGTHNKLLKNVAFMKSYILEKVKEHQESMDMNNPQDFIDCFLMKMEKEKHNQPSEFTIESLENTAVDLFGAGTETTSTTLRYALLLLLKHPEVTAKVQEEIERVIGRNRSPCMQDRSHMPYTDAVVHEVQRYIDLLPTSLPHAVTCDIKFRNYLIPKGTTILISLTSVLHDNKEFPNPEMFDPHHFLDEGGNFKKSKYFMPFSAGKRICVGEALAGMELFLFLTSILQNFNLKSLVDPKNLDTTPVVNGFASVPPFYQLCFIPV
row,Compound,inhibition
1,CCN(CC)CCNC(=O)C1c2ccccc2C(=O)N(C)C1c1cn(C)c2ccccc12 (configuration not stated),1.7% (inactive)
2,COCCNC(=O)C(c1ccc(C)o1)N(Cc1ccccc1)C(=O)Cn1nnc2ccccc21 (configuration not stated),16.2% (inactive)
3,CCCOc1ccc(Cn2c(O)cc(=O)[nH]c2=O)cc1,-7.9% (inactive)
4,CSc1ccc(S(=O)(=O)NC2CCCCC2)cc1,17.8% (inactive)
5,CCC(=O)c1cc2c(cc1NC(=O)c1cccs1)OCCO2,-7% (inactive)
6,Cc1[nH]c2ccccc2c1C(=O)CSCC(=O)O,-30.3% (inactive)
7,OC1CN=C2Sc3ccccc3N2C1 (configuration not stated),-6.8% (inactive)
8,Cc1ccc(N2C(=O)CC(Sc3ncn[nH]3)C2=O)cc1 (configuration not stated),-1.5% (inactive)
9,CC(Sc1nnc(Cc2ccc([N+](=O)[O-])cc2)o1)C(N)=O (configuration not stated),-1.5% (inactive)
10,O=C(/C=C\NCC(=O)c1ccccc1)c1ccccc1,12.9% (inactive)
11,Cc1cccc(N=C2NC(=O)CS2)c1C,21.1% (inactive)
12,CCn1c(NCCc2ccc(OC)c(OC)c2)nc2c1c(=O)n(C)c(=O)n2C,12.4% (inactive)
13,Cc1ccc2nc(SCc3nnc(-c4ccccc4[N+](=O)[O-])o3)c(C#N)cc2c1,20% (inactive)
14,CCOC(=O)c1sc(/N=C/Nc2nc(C)c(C(=O)OCC)s2)nc1C,29.2% (inactive)
15,CCOc1ccc(/C(O)=C2/C(=O)C(=O)N(Cc3cccnc3)C2c2ccc(N(C)C)cc2)c(C)c1 (configuration not stated),20.8% (inactive)
16,CCCCCOC(=O)C1=C(C)Nc2nnnn2C1c1ccc(OC)c(OC)c1OC (configuration not stated),56.5% (active)
17,COC(=O)CCSc1nccn1Cc1ccccc1,10.8% (inactive)
18,CC1(C)CC(CCC(=O)Nc2ccccc2Cl)C(=O)O1 (configuration not stated),-35.4% (inactive)
19,O=C(Nn1cnc2ccccc2c1=O)c1ccc(F)cc1Cl,-8.6% (inactive)
20,O=C(CN1CCN(c2ccccc2F)CC1)c1ccc2c(c1)OCO2,74.2% (active)
21,CCOC(=O)c1c(NC(C)=O)sc2c(O)c(Br)ccc12,55% (active)

row,Compound,inhibition
1,CCCc1[nH]nc2c1C(c1ccc(OC)c(Cn3nc(C)c(Br)c3C)c1)C(C#N)=C(N)O2 (configuration not stated),11.8% (inactive)
2,C=CCNC(=O)CCCOc1cccc(C)c1,-3.3% (inactive)
3,COC(=O)c1ccc(CSc2nc3ccccc3c(=O)n2-c2cccc(OC)c2)o1,100% (active)
4,CN(C)c1ccc(-n2cccc2/C=C2/SC(=Nc3ccc(F)cc3)NC2=O)cc1,5.1% (inactive)
5,O=S(=O)(Nc1ccc2nc(-c3ccco3)[nH]c2c1)c1ccccc1,85.2% (active)
6,Cc1cc(C(F)(F)F)c(C#N)c(SCC(=O)NC2CC2)n1,17.2% (inactive)
7,CCCCn1c(SCc2ncc(-c3ccccc3)o2)nc2cc(S(N)(=O)=O)ccc21,54.5% (active)
8,CC1(N2CCOCC2)CC2(O)C(=[N+]1[O-])CCc1nonc12 (configuration not stated),31.8% (inactive)
9,Cc1nn(Cc2ccccc2Cl)c(C)c1NC(=O)Cn1nc([N+](=O)[O-])c(Cl)c1C,11% (inactive)
10,O=C(CN(c1ccc2c(c1)OCCO2)S(=O)(=O)c1ccccc1)Nc1ccc2c(c1)OCO2,92.2% (active)
11,CCCC(NC(=O)c1ccccc1)c1nc2ccccc2n1Cc1ccc(C(=O)OC)o1 (configuration not stated),14.1% (inactive)
12,CC(=O)c1c(N)n(C)c(=O)n(C)c1=O,21.6% (inactive)
13,CN=C1S/C(=C\c2ccc(Sc3ccc(Cl)cc3)o2)C(=O)N1C,29.4% (inactive)
14,Cc1ccc(-n2c(Cc3cccs3)nnc2SCC(=O)OC(C)C)cc1,67.5% (active)
15,CCC(=O)N1CCN=C1SCc1ccc(F)cc1,11% (inactive)
16,COc1ccccc1N1CCN(C(=O)CN(Cc2ccc(Cl)cc2)S(C)(=O)=O)CC1,41.4% (inactive)
17,CCOc1ncccc1C(=O)OCc1cn2cc(Cl)ccc2n1,45% (inactive)
18,COCCCn1c(Cc2csc(Nc3cccc(Cl)c3)n2)nnc1SCC(=O)OC1CCCCC1,44.3% (inactive)
19,COc1cc(OC)c(C(=O)NC2CCCCCC2)cc1OC,34.4% (inactive)
20,O=C1CC(c2cccc(Br)c2)C2=C(CCCC2=O)N1 (configuration not stated),10.3% (inactive)
21,CCCC(C)C(=O)Nc1ccc(NC(C)=O)cc1 (configuration not stated),9.5% (inactive)

row,Compound,inhibition
1,Cc1cc(Br)ccc1NC(=O)C1CCCO1 (configuration not stated),-2.8% (inactive)
2,COC(=O)c1cc(S(=O)(=O)NC2CCN(Cc3ccccc3)CC2)cn1C,-9.6% (inactive)
3,CCOC(=O)Cc1csc(NC(=O)CN(C)S(=O)(=O)c2ccc3c(c2)CCC(=O)N3)n1,65.5% (active)
4,CC(N)C12CC3CC(CC(O)(C3)C1)C2 (configuration not stated),-4% (inactive)
5,Cc1cc(C)n(C(=O)c2ccc(S(=O)(=O)N3CCCC3)cc2)n1,86.9% (active)
6,CCCOc1ccc(-c2nc(N)n[nH]2)cc1,3.7% (inactive)
7,CC(C)c1cc(C(N)=O)c(NC(=O)c2cccc(COc3ccc(Br)cc3)c2)s1,56.1% (active)
8,COc1ccc2c(Cl)c(C(=O)NCc3ccco3)sc2c1,-31.6% (inactive)
9,Cc1ccc(S(=O)(=O)N2CCC(C(=O)NCC3CCCO3)CC2)cc1 (configuration not stated),-9.7% (inactive)
10,CCn1c(CSc2nncn2-c2ccc(OC)cc2)nc2cc(S(=O)(=O)N(C)C)ccc21,50.1% (active)
11,Cc1ccc(S(=O)(=O)NCc2nc3ccccc3c(=O)n2N)cc1,-7.2% (inactive)
12,c1ccc2c(c1)OCC(c1nn3cnnc3s1)O2 (configuration not stated),7% (inactive)
13,COC(=O)c1cc(C(=O)CSc2nc(C)cc(C)n2)ccc1O,6% (inactive)
14,CCc1ccccc1N(CC(=O)N1CCN(c2ccccc2F)CC1)S(C)(=O)=O,2.9% (inactive)
15,CN1CCN(c2ccc([N+](=O)[O-])c(Sc3nc4ccccc4[nH]3)c2)CC1,52.2% (active)
16,O=C(O)c1ccc(-n2cccc2)cc1O,4.7% (inactive)
17,Cc1noc(C)c1S(=O)(=O)NCCc1ccc(S(N)(=O)=O)cc1,-3.8% (inactive)
18,CCOC(=O)C(C)Sc1nc2ccccc2c(=O)n1CC1CCCCC1 (configuration not stated),78.8% (active)
19,Cc1ccccc1CN1CCN(CC(=O)NCc2ccccn2)C1=O,-9.3% (inactive)
20,Cn1c(=O)n(C)c(=O)n(CC(=O)N2CCCCC2)c1=O,-13.7% (inactive)
